Results taken from PubChem BioAssay AID1224921 (Broad Institute, 2016).
Among all 1,400 compounds or so, about 350 (25%) were called active. Another 2% or so got no clear call; they are omitted. No rule for the calls is given here. The list is a sample of the results. Entries with a potency or affinity are not part of this list.

test: inhibitors of Clostridioides difficile proliferation – 4-point retest, confirmation (AID 1224921); conditions: Clostridioides difficile clinical isolate growth, OD600, 24 h, hits give low values; at 30 µM unless noted;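 also: plate controls were DMSO wells for no effect and levofloxacin 16 µg/mL wells for full effect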

Max activity, inactive:
CCCNC(=O)[C@@H]1[C@@H](CO)[C@@H]2Cn3c(cccc3=O)[C@H]1N2C(=O)NCCC -6.96%, CO[C@@H]1CN(C)C(=O)c2cc(NC(=O)Nc3cccc(Cl)c3)ccc2OC[C@H](C)N(C(=O)Nc2c(C)noc2C)C[C@H]1C -9.85%, COC(=O)[C@H]1[C@H](CO)[C@H]2Cn3c(ccc(-c4cccc(F)c4)c3=O)[C@H]2N1S(C)(=O)=O 23.4%, COC(=O)[C@@H]1[C@@H](CO)[C@@H]2Cn3c(ccc(-c4cccc(F)c4)c3=O)[C@@H]2N1C(C)=O 11.6% [at 8 µM], COCC1CC(c2ccccc2)OC(c2ccc(NC(=O)CCCCCCC(=O)O)cc2)O1 (configuration not stated) 17.9%, C[C@@H]1CN([C@@H](C)CO)S(=O)(=O)c2ccc(/C=C/c3ccccc3)cc2O[C@@H]1CN(C)Cc1cccnc1 -27.8% [at 1.95 µM], C[C@H]1CN([C@@H](C)CO)S(=O)(=O)c2ccc(/C=C/c3ccccc3)cc2O[C@@H]1CN(C)C 16.2%, C[C@@H]1CN([C@H](C)CO)S(=O)(=O)c2ccc(/C=C/c3ccccc3)cc2O[C@H]1CN(C)C 57%, CC(C)CC#Cc1ccc2c(c1)O[C@H](CN(C)Cc1ccc(F)cc1)[C@@H](C)CN([C@@H](C)CO)S2(=O)=O 30.5% [at 1.95 µM], CC(C)CC#Cc1ccc2c(c1)O[C@H](CN(C)Cc1ccc(F)cc1)[C@H](C)CN([C@H](C)CO)S2(=O)=O 23.3% [at 8 µM], C[C@H]1CN([C@@H](C)CO)S(=O)(=O)c2ccc(/C=C/c3ccccc3)cc2O[C@@H]1CN(C)Cc1cccnc1 -24.8% [at 0.5 µM], CO[C@H]1CN(C)C(=O)c2cc(NC(=O)NC(C)C)ccc2OC[C@H](C)N(Cc2ccccn2)C[C@@H]1C -9.04% [at 1.95 µM], C[C@H](CO)N1C[C@H](C)[C@H](CN(C)C(=O)C2CCC2)Oc2ncc(C#Cc3cccc(F)c3)cc2C1=O 15.1% [at 8 µM], C[C@H](NC(=O)C[C@H]1C=C[C@@H](NC(=O)C2CCC2)[C@H](CO)O1)c1ccccc1 -11.6%, CNC[C@@H]1Oc2cc(-c3ccccc3F)ccc2S(=O)(=O)N([C@@H](C)CO)C[C@H]1C 20.5%, O=C(N[C@@H]1C=C[C@@H](CC(=O)N2CCCCC2)O[C@@H]1CO)c1ccc2c(c1)OCO2 15.7% [at 8 µM], CO[C@H]1CN(C)C(=O)c2cc(NS(=O)(=O)c3cccc(F)c3)ccc2OC[C@@H](C)N(Cc2cc(F)ccc2F)C[C@@H]1C 33.9%, C[C@H]1CN([C@@H](C)CO)S(=O)(=O)c2ccc(C#CCC3CCCC3)cc2O[C@@H]1CN(C)C -13.1% [at 1.95 µM], N#C[C@H]1[C@@H](c2ccc(C3=CCCCC3)cc2)[C@H](CO)N1S(=O)(=O)c1ccccc1 -7.4% [at 1.95 µM], N#C[C@@H]1[C@@H](c2ccc(C#Cc3cccnc3)cc2)[C@@H](CO)N1C(=O)C1CCCCC1 27.2%, C[C@@H]1CN([C@H](C)CO)S(=O)(=O)c2ccc(C#CCC3CCCC3)cc2O[C@@H]1CN(C)C 14.7% [at 8 µM], C[C@H](CO)N1C[C@H](C)[C@H](CN(C)C)Oc2cc(C#CCC3CCCC3)ccc2S1(=O)=O 37%, C[C@@H]1CN([C@@H](C)CO)S(=O)(=O)c2ccc(C#CCC3CCCC3)cc2O[C@H]1CN(C)C(=O)CN(C)C -17.9%, CCC(=O)N(C)C[C@H]1Oc2cc(C#CCC3CCCC3)ccc2S(=O)(=O)N([C@@H](C)CO)C[C@@H]1C 24.3%, CO[C@H]1CN(C)C(=O)c2cc(NC(=O)NC(C)C)ccc2OC[C@@H](C)N(C)C[C@H]1C 4.11%, O=C(CN1CCOCC1)NCC[C@H]1CC[C@H](NC(=O)Cc2ccccn2)[C@@H](CO)O1 -9.14% [at 0.5 µM], CCCNC(=O)Nc1ccc2c(c1)C(=O)N(C)C[C@H](OC)[C@@H](C)CN(C)[C@H](C)CO2 -9.08% [at 8 µM], CC(=O)N(C)C[C@H]1Oc2cc(C#CC3CCCCC3)ccc2S(=O)(=O)N([C@H](C)CO)C[C@H]1C 12.6% [at 8 µM], C[C@@H]1CN([C@H](C)CO)S(=O)(=O)c2ccc(C#CC3CCCC3)cc2O[C@H]1CN(C)C 49.4%, C[C@H]1CN([C@@H](C)CO)S(=O)(=O)c2ccc(C#CCC3CCCC3)cc2O[C@H]1CN(C)C 10.1% [at 8 µM], C[C@H](CO)N1C[C@H](C)[C@@H](CN(C)C)Oc2cc(C#CCC3CCCC3)ccc2S1(=O)=O 7% [at 7.5 µM], O=C(Nc1cc(F)ccc1F)N[C@@H]1CC[C@H](CC(=O)N2CCc3ccccc3C2)O[C@H]1CO 38.5%, O=C(N[C@H]1C=C[C@H](CC(=O)N2CCOCC2)O[C@H]1CO)c1cccc(F)c1 -11.2% [at 1.95 µM], CO[C@@H]1CN(C)C(=O)c2ccc(NC(=O)c3ccc(F)cc3)cc2OC[C@@H](C)N(C(=O)CN(C)C)C[C@@H]1C -12.8% [at 1.95 µM], C[C@H]1CN([C@@H](C)CO)S(=O)(=O)c2ccc(C3=CCCCC3)cc2O[C@@H]1CN(C)Cc1ccncc1 42.8%, CO[C@H]1CN(C)C(=O)c2ccc(NC(=O)c3nc4ccccc4s3)cc2OC[C@@H](C)N(Cc2cccnc2)C[C@@H]1C 23.4%, COCCNC(=O)C[C@@H]1C[C@@H]2c3cc(NC(=O)Nc4ccc(C(F)(F)F)cc4)ccc3O[C@@H]2[C@H](CO)O1 9.41%, O=C(C[C@H]1C[C@H]2c3cc(NC(=O)Nc4ccc(C(F)(F)F)cc4)ccc3O[C@H]2[C@H](CO)O1)NCC1CC1 -13.1% [at 1.95 µM], COCCNC(=O)C[C@H]1C[C@H]2c3cc(NC(=O)Nc4ccc(C(F)(F)F)cc4)ccc3O[C@H]2[C@@H](CO)O1 -9.02%, O=C(C[C@H]1C[C@H]2c3cc(NC(=O)Nc4ccc(C(F)(F)F)cc4)ccc3O[C@H]2[C@@H](CO)O1)NCC1CC1 -16.4% [at 0.5 µM], O=C(C[C@H]1C[C@@H]2c3cc(NC(=O)Nc4ccc(C(F)(F)F)cc4)ccc3O[C@@H]2[C@@H](CO)O1)NCC1CC1 14.9%, COCCNC(=O)C[C@H]1C[C@H]2c3cc(NC(=O)Nc4ccc(C(F)(F)F)cc4)ccc3O[C@H]2[C@H](CO)O1 -7.9% [at 1.95 µM]
